Residue numbers refer to the chain shown, from its start.
Tests used:
Assay in all cases: protein-binding microarray (PBM); PBM: ~300 nM protein, 6 mM HEPES pH 7.8, 80 mM KCl, 0.5 mM EDTA, 0.5 mM EGTA, 6% glycerol, 35 ng/ul poly-dIdC, 1% milk, 1 h, room temperature; Ap Aiptasia and Nv Nematostella (sea anemones) / Co Capsaspora / Aq Amphimedon (sponge) / Dm Drosophila / Hu human; RHD is the Rel homology domain; high values mean tight binding
Details in all cases: dsDNA, one strand shown
GST-Ap-NF-kB RHD = molecular target: T1, GST-Ap-NF-kB RHD (Exaiptasia pallida (Aiptasia), UniProt A0A913YAJ5 2-422)
T1 sequence: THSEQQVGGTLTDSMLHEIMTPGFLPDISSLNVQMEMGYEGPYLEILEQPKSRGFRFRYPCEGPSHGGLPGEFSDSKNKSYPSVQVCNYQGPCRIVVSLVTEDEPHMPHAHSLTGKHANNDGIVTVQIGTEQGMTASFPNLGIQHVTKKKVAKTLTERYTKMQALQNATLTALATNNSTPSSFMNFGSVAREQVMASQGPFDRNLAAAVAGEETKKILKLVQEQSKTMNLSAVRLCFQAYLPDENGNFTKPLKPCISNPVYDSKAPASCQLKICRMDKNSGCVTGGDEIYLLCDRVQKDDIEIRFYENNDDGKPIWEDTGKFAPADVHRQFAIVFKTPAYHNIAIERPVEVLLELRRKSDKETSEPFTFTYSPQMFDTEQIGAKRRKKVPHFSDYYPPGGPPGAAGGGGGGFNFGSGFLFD

[1] = molecular target: T2, GST-Nv-NF-kB (Cys allele) (Nematostella vectensis, UniProt E5G601 2-411)
T2 sequence: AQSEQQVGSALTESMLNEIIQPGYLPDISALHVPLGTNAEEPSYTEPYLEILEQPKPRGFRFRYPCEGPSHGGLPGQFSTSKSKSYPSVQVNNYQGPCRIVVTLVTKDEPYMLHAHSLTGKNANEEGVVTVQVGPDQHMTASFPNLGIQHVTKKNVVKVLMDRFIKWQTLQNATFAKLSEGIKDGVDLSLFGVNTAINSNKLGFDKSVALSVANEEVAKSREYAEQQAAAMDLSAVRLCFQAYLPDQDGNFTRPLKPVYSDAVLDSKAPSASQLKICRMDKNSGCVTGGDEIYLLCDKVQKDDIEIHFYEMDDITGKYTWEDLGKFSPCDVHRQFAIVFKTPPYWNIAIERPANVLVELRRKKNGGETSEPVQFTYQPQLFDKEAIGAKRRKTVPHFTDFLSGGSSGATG

[2] = molecular target: T3, GST-Nv-NF-kB (Ser allele) (Nematostella vectensis, UniProt A7UNT2 2-411)
T3 sequence: T2 sequence with Q21R, C66S, S207N, E215Q, V217A, E225K, A268E, D399E

GST-Co-NF-kB = molecular target: T4, GST-Co-NF-kB (Capsaspora owczarzaki, UniProt F1ARL5 200-546)
T4 sequence: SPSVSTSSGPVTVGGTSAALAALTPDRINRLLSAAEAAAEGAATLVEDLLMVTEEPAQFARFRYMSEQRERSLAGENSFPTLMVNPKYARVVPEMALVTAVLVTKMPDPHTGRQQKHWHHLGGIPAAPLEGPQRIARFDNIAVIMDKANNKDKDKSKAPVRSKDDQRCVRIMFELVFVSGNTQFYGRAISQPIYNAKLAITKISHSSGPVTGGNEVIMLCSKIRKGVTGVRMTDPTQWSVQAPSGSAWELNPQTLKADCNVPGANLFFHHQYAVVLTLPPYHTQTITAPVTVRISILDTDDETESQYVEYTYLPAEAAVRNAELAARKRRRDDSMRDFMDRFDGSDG

GST-Aq-NF-kB = molecular target: T5, GST-Aq-NF-kB (Amphimedon queenslandica, UniProt A9Y5G7 2-389)
T5 sequence: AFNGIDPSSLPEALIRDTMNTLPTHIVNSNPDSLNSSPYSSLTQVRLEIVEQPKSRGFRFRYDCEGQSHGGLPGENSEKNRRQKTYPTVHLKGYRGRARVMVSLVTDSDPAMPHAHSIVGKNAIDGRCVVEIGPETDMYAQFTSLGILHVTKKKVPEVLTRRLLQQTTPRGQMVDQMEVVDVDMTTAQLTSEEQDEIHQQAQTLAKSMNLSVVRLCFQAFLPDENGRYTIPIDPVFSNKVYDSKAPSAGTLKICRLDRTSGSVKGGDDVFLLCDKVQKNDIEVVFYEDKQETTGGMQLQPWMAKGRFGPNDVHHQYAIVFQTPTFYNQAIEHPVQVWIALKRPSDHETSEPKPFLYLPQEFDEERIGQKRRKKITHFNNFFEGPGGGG

GST-Hu-p50 = GST-Hu-p50 (Homo sapiens, UniProt P19838 7-356)
Sequence of GST-Hu-p50 (P19838 7-356): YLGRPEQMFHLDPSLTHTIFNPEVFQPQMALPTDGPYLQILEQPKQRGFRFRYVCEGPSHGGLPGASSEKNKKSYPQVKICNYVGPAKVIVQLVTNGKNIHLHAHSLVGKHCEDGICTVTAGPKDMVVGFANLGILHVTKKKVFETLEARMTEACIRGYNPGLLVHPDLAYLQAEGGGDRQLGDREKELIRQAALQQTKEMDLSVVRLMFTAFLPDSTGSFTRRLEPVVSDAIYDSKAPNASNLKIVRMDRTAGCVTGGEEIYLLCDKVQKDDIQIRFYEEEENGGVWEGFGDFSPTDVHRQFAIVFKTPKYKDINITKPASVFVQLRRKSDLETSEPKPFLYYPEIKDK

| Sequence | binding signal (GST-Ap-NF-kB RHD) [z-score] | binding signal [1] [z-score] | binding signal [2] [z-score] | binding signal (GST-Co-NF-kB) [z-score] | binding signal (GST-Aq-NF-kB) [z-score] | binding signal (GST-Hu-p50) [z-score] |
| --- | --- | --- | --- | --- | --- | --- |
| CCGATTAACATCATGTTAGGGAATGATGTTAATCGGGTCTTGATTCGCTTGACGCTGCTG | 1.38 | 3.63 | 2.76 | 1.51 | 4.43 | 2.03 |
| CCGATTAACATCAGAAATGCCCATGATGTTAATCGGGTCTTGATTCGCTTGACGCTGCTG | – | – | – | – | 1.69 | 1.76 |
| CCGATTAACATCAAGAAATTCCGTGATGTTAATCGGGTCTTGATTCGCTTGACGCTGCTG | – | – | – | – | 1.24 | 1.41 |
| CCGATTAACATCAGCACGGGAAATGATGTTAATCGGGTCTTGATTCGCTTGACGCTGCTG | 1.76 | 2.98 | 2.41 | 2.59 | 2.77 | 1.64 |
| CCGATTAACATCAGGGGAGTGGATGATGTTAATCGGGTCTTGATTCGCTTGACGCTGCTG | 3.01 | 2.86 | 3.98 | 1.84 | 2.85 | 2.9 |
| CCGATTAACATCAAGGTGGGAATTGATGTTAATCGGGTCTTGATTCGCTTGACGCTGCTG | 1.55 | 3.21 | 2.3 | 2.52 | 1.99 | 1.71 |
| CCGATTAACATCACTCTTTTCCCTGATGTTAATCGGGTCTTGATTCGCTTGACGCTGCTG | 2.32 | 3.09 | 4.46 | 2.99 | 2.63 | 1.85 |
| CCGATTAACATCAAGGAGTTTCCTGATGTTAATCGGGTCTTGATTCGCTTGACGCTGCTG | – | – | – | – | 2.55 | – |
| CCGATTAACATCATATTTTCCCATGATGTTAATCGGGTCTTGATTCGCTTGACGCTGCTG | 2.18 | 4.42 | 5.61 | 4.34 | 2.52 | 4.15 |
| CCGATTAACATCAGGCAACTCCCTGATGTTAATCGGGTCTTGATTCGCTTGACGCTGCTG | 1.44 | 2.44 | 1.64 | 1.09 | 4.28 | 2.67 |
| CCGATTAACATCACGGATTGCCCTGATGTTAATCGGGTCTTGATTCGCTTGACGCTGCTG | – | – | – | – | 1.2 | – |
| CCGATTAACATCAGGATTATCCCTGATGTTAATCGGGTCTTGATTCGCTTGACGCTGCTG | 2.26 | 2.9 | 1.47 | 2.37 | 5.15 | 1.73 |
| CCGATTAACATCAGGAAACGCCCTGATGTTAATCGGGTCTTGATTCGCTTGACGCTGCTG | – | – | – | – | 3.05 | – |
| CCGATTAACATCAAGGAAATTTCTGATGTTAATCGGGTCTTGATTCGCTTGACGCTGCTG | – | – | – | – | 1.71 | 1.21 |
| CCGATTAACATCAGACATTTCCCTGATGTTAATCGGGTCTTGATTCGCTTGACGCTGCTG | 2.94 | 4.75 | 4.39 | 3.17 | 5.41 | 3.59 |
| CCGATTAACATCAGGGGCAGGGATGATGTTAATCGGGTCTTGATTCGCTTGACGCTGCTG | 2.32 | 1.46 | 1.47 | 1.59 | 2.02 | 2.01 |
| CCGATTAACATCAGTATGGGAAATGATGTTAATCGGGTCTTGATTCGCTTGACGCTGCTG | 1.32 | 2.39 | 2.22 | 2.14 | 1.79 | 1.28 |

| Sequence | binding signal (GST-Ap-NF-kB RHD) [z-score] | binding signal [1] [z-score] | binding signal [2] [z-score] | binding signal (GST-Co-NF-kB) [z-score] | binding signal (GST-Aq-NF-kB) [z-score] | binding signal (GST-Hu-p50) [z-score] |
| --- | --- | --- | --- | --- | --- | --- |
| CCGATTAACATCAAAATTTCCGTTGATGTTAATCGGGTCTTGATTCGCTTGACGCTGCTG | – | – | – | – | 1.64 | – |
| CCGATTAACATCAAAATTTTCCGTGATGTTAATCGGGTCTTGATTCGCTTGACGCTGCTG | – | – | – | – | 1.74 | 1.66 |
| CCGATTAACATCAAAGGGGCTACTGATGTTAATCGGGTCTTGATTCGCTTGACGCTGCTG | 2.79 | 3.08 | 2.12 | – | 3.2 | 3.13 |
| CCGATTAACATCAGCTATTTCCCTGATGTTAATCGGGTCTTGATTCGCTTGACGCTGCTG | 2.08 | 3.01 | 3.4 | 2.17 | 3.31 | 1.83 |
| CCGATTAACATCAGGGGAGACAATGATGTTAATCGGGTCTTGATTCGCTTGACGCTGCTG | 3.1 | 3.18 | 4.37 | 4.18 | 2.2 | 2.14 |
| CCGATTAACATCATCCCTCCCCATGATGTTAATCGGGTCTTGATTCGCTTGACGCTGCTG | 3.84 | 2.72 | 2.58 | 3.09 | 2.55 | 1.83 |
| CCGATTAACATCAGGAAGCTCCCTGATGTTAATCGGGTCTTGATTCGCTTGACGCTGCTG | 1.2 | 1.37 | – | – | 3.72 | 1.33 |
| CCGATTAACATCAGATATTACCCTGATGTTAATCGGGTCTTGATTCGCTTGACGCTGCTG | 2.58 | 3.48 | 3.01 | 2.75 | 4.82 | 2.16 |
| CCGATTAACATCATCCTGGGAAATGATGTTAATCGGGTCTTGATTCGCTTGACGCTGCTG | 1.13 | 2.18 | 1.37 | 2.72 | 1.03 | 1.74 |
| CCGATTAACATCAGGCTATTCCCTGATGTTAATCGGGTCTTGATTCGCTTGACGCTGCTG | 1.73 | 2.68 | 1.67 | 1.6 | 3.74 | 1.4 |
| CCGATTAACATCAGTGGGAAAAATGATGTTAATCGGGTCTTGATTCGCTTGACGCTGCTG | 2.21 | 3.95 | 4.53 | 4.81 | 2.62 | 3.34 |
| CCGATTAACATCAGTCCCACAGATGATGTTAATCGGGTCTTGATTCGCTTGACGCTGCTG | 1.45 | 1.55 | – | – | 1.95 | 2.52 |
| CCGATTAACATCAGGGAAATGTATGATGTTAATCGGGTCTTGATTCGCTTGACGCTGCTG | 3.08 | 4.81 | 4.88 | 3.3 | 4.45 | 3.4 |
| CCGATTAACATCATCCCGGGAAATGATGTTAATCGGGTCTTGATTCGCTTGACGCTGCTG | 1.98 | 2.94 | 2.26 | 3.63 | 2.23 | 1.36 |
| CCGATTAACATCAGCTAGTCCCTTGATGTTAATCGGGTCTTGATTCGCTTGACGCTGCTG | 3.99 | 3.63 | 2.09 | – | 3.06 | 2.73 |
| CCGATTAACATCACGGAATCTCCTGATGTTAATCGGGTCTTGATTCGCTTGACGCTGCTG | – | – | – | – | 2.17 | – |
| CCGATTAACATCAAAATTTCCAGTGATGTTAATCGGGTCTTGATTCGCTTGACGCTGCTG | – | – | – | – | 1.04 | 1.16 |

From article PMC5700166
